Screening results: PubChem, several laboratories
EBI2 antag: EBI2 (human) antagonism. AID 651636. EBI2 beta-arrestin recruitment, luminescence, 7a,25-OHC stimulated. inhibition, % at 5 µM. P32249. 360,000 compounds, 0.81% hits; in the data active = inhibition above about 38%;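 also: enzyme fragment complementation signal reports receptor beta-arrestin coupling in cells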
SENP7 inh: SENP7 protease inhibition. Q9BQF6. recombinant SENP7, Z-RLRGG-aminoluciferin luminescence, 40 min. inhibition, % at 5 µM. 330,000 compounds, 1.5% hits;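 active = inhibition above about 50% at the single test dose, limit read from the data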
SENP8 block-1: inhibitors of human SENP8 protease | inhibition, % at 20 µM | 360,000 compounds, 0.64% hits | AID 602440 | recombinant SENP8, Nedd8 substrate fluorescence | Q96LD8; in the data active = inhibition mostly above about 40%, no sharp cut-off; inactive = mostly below about 27%
Target sequence (Q96LD8 whole entry, looked up): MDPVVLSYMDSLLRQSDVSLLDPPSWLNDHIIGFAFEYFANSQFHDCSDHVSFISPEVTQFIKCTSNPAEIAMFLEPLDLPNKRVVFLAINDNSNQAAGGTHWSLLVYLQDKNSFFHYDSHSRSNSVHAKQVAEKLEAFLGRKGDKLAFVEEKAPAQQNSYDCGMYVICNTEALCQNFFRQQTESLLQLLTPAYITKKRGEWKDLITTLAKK
SENP8 block-2: blocks the human protease SENP8; Q96LD8; purified SENP8, Z-RLRGG-aminoluciferin cleavage, luminescence; inhibition, % at 10 µM; 330,000 compounds, 1.2% hits; in the data active = inhibition above about 50%
SENP6 block: inhibitors of human SENP6 protease; Q9GZR1; Recombinant SENP6 catalytic domain, aminoluciferin luminescence; inhibition, % at 10 µM; 330,000 compounds, 1.8% hits; AID 2599;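 active = inhibition above about 50% at the single tested dose, limit read from the data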
AHR act: activates the human aryl hydrocarbon receptor | P35869 | AHR-responsive luciferase reporter cells, luminescence | activation, % at 5 µM | 320,000 compounds, 2.5% hits | AID 2796; in the data active = activation above about 47%
SENP8 conf: confirmation of human SENP8 protease inhibitors; AID 488912; Recombinant SENP8, Z-RLRGG-aminoluciferin luminescence, 60 min; 6,200 compounds, 40% hits; inhibition, % at 12.5 µM; shares compounds with SENP7 inh;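 active = mean inhibition across replicates above about 50%, limit read from the data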
SENP6 conf: confirmation of human SENP6 protease inhibitors; shares compounds with SENP7 inh; recombinant SENP6, Z-RLRGG-aminoluciferin luminescence; inhibition, % at 12.5 µM; 6,200 compounds, 58% hits; AID 488915
SENP7 conf: confirmation of human SENP7 protease inhibitors. shares compounds with SENP7 inh. inhibition, % at 12.5 µM. recombinant SENP7, Z-RLRGG-aminoluciferin luminescence, 40 min. 6,200 compounds, 69% hits. AID 488917
Casp3 select: caspase-3 inhibition (SENP selectivity assay) | shares compounds with SENP7 inh | purified caspase-3, Z-DEVD-aminoluciferin luminescence, 60 min | inhibition, % at 12.5 µM | 6,200 compounds, 60% hits;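 active = mean inhibition above about 50%, limit read from the data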
Target sequence (P42574 28-227 limits assumed): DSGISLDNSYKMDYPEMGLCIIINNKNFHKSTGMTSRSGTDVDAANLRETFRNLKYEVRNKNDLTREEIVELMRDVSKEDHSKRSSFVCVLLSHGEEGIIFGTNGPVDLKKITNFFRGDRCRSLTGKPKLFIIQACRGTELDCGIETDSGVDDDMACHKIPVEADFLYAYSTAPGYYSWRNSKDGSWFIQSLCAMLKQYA
Luc interf: counter-screen for SENP inhibitors: luminescence interference | Pre-incubated SENP8/Z-RLRGG-aminoluciferin, luciferase luminescence interference | shares compounds with SENP7 inh | 6,200 compounds, 39% hits | inhibition, % at 12.5 µM;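 active = mean inhibition above about 50% when retested at one dose, limit read from the data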
Of the large screens only hits and unclear results are named; the others gave an inactive call (follow-up assays come after a bar, where shown); ! = not confirmed by another sample. Sampled rows, rich in hits. Any-hit rate of the full collection: about 5%.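 The calls were made as follows, unless noted: active = mean inhibition above about 50% in the one-dose retest (limit read from the data); inactive = the rest.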

O=C(c1ccc(-c2nnc(-c3ccccc3)o2)cc1)N1CCCCCC1	SENP7 inh 93, SENP8 block-2 88, SENP6 block 96 | SENP8 conf inactive | SENP6 conf inactive | SENP7 conf 60 | Casp3 select 69 | Luc interf inactive
CCCCn1c2nc3ccccc3nc2c2c(=N)oc(C)nc21	none (no result: SENP7 inh, SENP8 block-2, SENP6 block, AHR act)
COc1ccc(C2(O)C(=O)Nc3ccc(C)cc32)cc1OC (configuration not stated)	none
CNC(=O)COC(=O)C1CCN(S(=O)(=O)c2ccc3c(c2)OCCO3)CC1	none
O=C(c1ccccc1)c1cc(-c2ccccc2)on1	SENP7 inh 100.5, SENP8 block-2 97.2, SENP6 block 99.4 | SENP8 conf inactive | SENP6 conf 100.9 | SENP7 conf 103.8 | Casp3 select 98.7 | Luc interf 94.5
CCCCNC(=O)C1CCN(S(=O)(=O)N2CCOCC2)CC1	none
Cc1ccc(-c2cc(C(=O)N/N=C/c3ccccc3O)n[nH]2)o1	SENP7 inh 51.8, SENP6 block 66.6 | SENP8 conf inactive | SENP6 conf inactive | SENP7 conf 85.9 | Casp3 select 53.2 | Luc interf inactive
COc1ccc(-n2c(NC(=O)c3ccco3)c(C#N)c3nc4ccccc4nc32)cc1	SENP7 inh 87, SENP8 block-2 95, SENP6 block 97 | SENP8 conf inactive | SENP6 conf 68 | SENP7 conf 54 | Casp3 select inactive | Luc interf inactive
CS(=O)(=O)N1c2ccccc2[C@]2(Br)C[C@H]3C(=O)N[C@@H](Cc4ccccc4)C(=O)N3[C@H]12	none
Cc1ccc(Cl)cc1NC(=O)Cn1nc(-c2cccs2)ccc1=O	none
O=Nc1[nH]c(=O)c(/C=C(\O)c2ccccc2)nc1NO	SENP7 inh 58.0, SENP6 block 56.1 (no result: AHR act) | SENP8 conf 68.5 | SENP6 conf 63.8 | SENP7 conf 85.9 | Casp3 select 93.2 | Luc interf 70.1
COc1ccc(NC(=O)CSc2nnnn2Cc2ccccc2)cc1	none
COc1ccc(/C=N/NC(=O)c2ccc(O)cc2O)cc1CSc1ccccn1	none
COc1ccc(C(=O)Nc2sc3c(c2C#N)CCN(C(C)=O)C3)cc1	SENP6 block 78.9 | SENP8 conf inactive | SENP6 conf inactive | SENP7 conf inactive | Casp3 select inactive | Luc interf inactive
CC1=C2C3OC(=O)C(C)C3CCC2(C)C=C(Cl)C1=O (configuration not stated)	none (no result: SENP7 inh, SENP8 block-2, SENP6 block, AHR act)
O=C(N/N=C/c1ccc2c(c1)OCO2)c1ccccn1	SENP7 inh 91.7, SENP8 block-2 70.1, SENP6 block 79.6 | SENP8 conf inactive | SENP6 conf 67.6 | SENP7 conf 90.0 | Casp3 select 84.7 | Luc interf inactive
CCOC(=O)c1ccc(N/C=C/C(=O)c2ccco2)cc1	SENP8 block-2 83.3, SENP6 block 84.5 | SENP8 conf 68.6 | SENP6 conf 71.1 | SENP7 conf 84.8 | Casp3 select 88.5 | Luc interf inactive
CCCC1=NN(c2ccc([N+](=O)[O-])cc2)C(=O)/C1=C/N(C)C	SENP7 inh 99, SENP8 block-2 95, SENP6 block 98 | SENP8 conf 95 | SENP6 conf 95 | SENP7 conf 101 | Casp3 select 96 | Luc interf 96
O=C(CNC(=O)c1cncc(Br)c1)Nc1ccc(F)c(F)c1F	none
